# pAkt inh: inhibitors of Akt phosphorylation; Neuro2A IGF-stimulated pAkt S473 HTRF, 20 min; hits give low values; activity change, % for hits at 50 µM; 0.32% of 360,000 active; in the data active = activity change below about -80%; inconclusive = mostly about -51% to -80%; also: % is scaled to controls: 0 for no effect and ±100 for the full control effect
#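 Neuro2A cells in DMEM with 0.5% FBS, overnight at 37 deg C, given compound at single 50 µM final, then IGF (6 nM final) for 20 min at 37 deg C. Lysed; phospho-Akt Ser473 by HTRF after 24 h, 665/615 ratio.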
# LDHA inh: blocks human lactate dehydrogenase A | P00338 | purified LDHA, NADH/diaphorase-resazurin fluorescence; hits give low values | activity change, % (values are at about 110 or 230 µM) | 0.15% of 480,000 active | AID 1347041; in the data active = activity change below about -30%; inconclusive = mostly about -25% to -30%;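 also: plate controls were DMSO wells for no effect and wells without enzyme for full effect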
#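 Resorufin fluorescence (ex540/em590), read at 0 and 20 min after diaphorase/resazurin addition, reports the NADH left after a 5 min room-temperature reaction of 2 nM human LDH5 with 0.06 mM NADH and 0.2 mM pyruvate.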
# IDH1 R132H inh: inhibitors of human mutant IDH1 R132H. O75874. IDH1-R132H enzyme, NADPH consumption, diaphorase/resazurin fluorescence. Potency, µM (top dose mostly 76.6 µM), inactives show top-dose activity change, negative = inhibition, usual class: inhibitors. 0.093% of 390,000 active. AID 602179; active = well fitted inhibition curve with a large enough effect; inconclusive = small, poorly fitted or top-dose-only effect; inactive = no such curve, though single readings can be large or run the other way; also: potency is read from the fitted curve at half-maximal effect; % is scaled to controls: 0 for no effect and ±100 for the full control effect; nearly all actives have a fitted effect of over 65% in size
#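 IDH1-R132H (0.5 ug/mL) preincubated 30 min with compound, then NADPH (0.016 mM) and alpha-KG (2 mM) added; 80 min at RT, pH 7.5. Remaining NADPH coupled via diaphorase/resazurin to fluorescence (540/590 nm); concentration-response curves normalized to no-enzyme control.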
# Menin MLL FP TR: displaces Texas Red mutant MLL peptide from human menin; Potency, µM (titrated, usually from 61.6 µM), for the others: top-dose FP activity change, negative = inhibition, actives largely listed as inhibitors; Menin + Texas Red MLL mutant peptide, fluorescence polarization; O00255; 0.23% of 270,000 active; active = well fitted inhibition curve with a large enough effect in the polarisation, with a control signal flat, not every such curve was filed as active; inconclusive = small, poorly fitted or top-dose-only effect, or effect the other way, or a change in a side signal; inactive = no such curve, though single readings can be large or run the other way; the % refers to the polarisation; also: potency is read from the fitted curve at half-maximal effect; % of control where 0% means no effect
# MLL CXXC-DNA inh: MLL CXXC-DNA interaction inhibition | MLL-CXXC / FITC-HOXA9 DNA fluorescence polarization | Potency, µM (highest dose often 115 µM), for inactives: top-dose activity change, negative = inhibition, most hits filed as inhibitors | 0.037% of 290,000 active | AID 2662; active = well fitted inhibition curve with a large enough effect in the polarisation, with a control signal flat, not every such curve was filed as active; inconclusive = small, poorly fitted or top-dose-only effect, or effect the other way, or a change in a side signal; inactive = no such curve, though single readings can be large or run the other way; the % refers to the polarisation; also: potency is read from the fitted curve at half-maximal effect
#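 Purified MLL-CXXC (added from a 7 uM solution) was preincubated 5 min at ambient with pinned compounds in 50 mM Tris-HCl pH 7.5, 50 mM NaCl, 1 mM DTT, 0.05% BSA. Fluorescein-labeled HOX-A9 DNA (50 nM solution) followed, 30 min, then polarization read.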
# Menin MLL FP FL: displaces fluorescein MLL peptide from human menin; AID 1766; Fluorescence polarization, fluorescein-MLL peptide displacement from menin; 290,000 tested, under 10 active; FP activity change, % at 61.4 µM; active = well fitted curve in the direction sought with a large enough effect in the polarisation, not every such curve was filed as active; inconclusive = small, poorly fitted or top-dose-only effect, or effect the other way, or a change in a side signal; inactive = no such curve, though single readings can be large or run the other way; the % refers to the polarisation; also: % of control where 0% means no effect
# Numbers without * were called inactive; i = inactive; ? = inconclusive; . = no result shown; ! = a repeat was not active. This is a sample that favours compounds with a hit; in the whole collection about 0.54% have one here.
SMILES,pAkt inh,LDHA inh,IDH1 R132H inh,Menin MLL FP TR,MLL CXXC-DNA inh,Menin MLL FP FL
Cc1cc(C)c2c(N)c(C(=O)Nc3ncc(C)s3)sc2n1,-94.1%*,1.8,10.7%,-10.8%,2.2%,1.1
CCOC(=O)c1c(C)nc2sc3c(=O)n(-c4ccc(C(C)=O)cc4)cnc3c2c1-c1ccc(OC)cc1,-108.0%*,-5.6,0.0%,-16.3%,6.2%,-2.3
C[C@H](CO)N1C[C@H](C)[C@@H](CN(C)S(=O)(=O)c2cccc(F)c2)OCc2cn(nn2)CCCC1=O,i,-34.3*,-11.5%,.,.,.
CCCOc1ccc(C(=O)/C(=C/c2ccncc2)c2nc3ccccc3o2)cc1,.,-5.5,.,.,.,.
Cc1cc(N2CCOCC2)nc(SCC(=O)OCc2ccccc2)n1,i,-1.8,-0.9%,-8.4%,-2.5%,-1.0
Cc1ccc(/C(=N/O)c2ccc(O)cc2O)cc1,.,24.7,.,.,.,.
CCOC(=O)C1CCN(S(=O)(=O)c2ccc(Cl)cc2OC)CC1,i,-4.8,1.8%,-5.6%,17.9%,3.2
CCOC(=O)C1CCN(S(=O)(=O)c2cc(Cl)c(C)cc2OC)CC1,-105.2%*,-6.6,0.1%,19.3%,6.9%,2.7
O=C1Cc2cc(C(=O)CSc3nnc(-c4cccc(F)c4)o3)c(Cl)cc2N1,.,0.9,.,.,.,.
CC(C)(C(=O)O)N1CCOCC1,.,4.2,.,.,.,.
Clc1ccc(C=Cc2ccccn2)cc1,i,-8.8,8.9%,.,.,.
CCCCNC(=O)Cn1cnc2c(cnn2-c2ccc(C)c(C)c2)c1=O,-83.7%*,-8.5,5.1%,-2.3%,-17.0%,5.6
N#CC1=C(N)OC2=C(C(=O)CC(c3ccco3)C2)C1c1ccc(OCc2c(F)cccc2Cl)cc1 (configuration not stated),-112.2%*,-4.6,-1.8%,.,25.1%,.
COCC(C)NS(=O)(=O)c1c(C)cc(C)cc1C (configuration not stated),.,0.9,.,.,.,.
Cc1cc(S(=O)(=O)Nc2cc3c(cc2SC2CCCCC2)n(C)c(=O)n3C)ccc1F,.,-17.8,.,.,.,.
Cc1cc(N)n(-c2ncnc3scc(-c4ccc(Cl)cc4)c23)n1,-81.5%*,-6.9,-0.7%,-7.5%,2.2%,4.9
CCn1nnnc1SCC(=O)c1ccc2c(c1)OCCO2,-104.3%*,-2.5,9.9%,-12.5%,5.7%,3.6
O=C(O)c1cc(NS(=O)(=O)c2cccc3ccccc23)ccc1O,i,.,-6.4%,4.2%,13.0%,1.5
C=CCn1c(C)cc(C(=O)CSc2nc3ccccc3c(=O)[nH]2)c1C,-110.3%*,-0.3,0.0%,-11.1%,7.2%,4.7
CC(C(=O)Nc1ccc(F)c(F)c1)N1CCN(C)CC1 (configuration not stated),i,-30.3*,-6.0%,-7.9%,13.2%,0.1
COc1ccccc1C(=O)N1CCN(Cc2cccnc2)CC1,i,-32.6*,-9.2%,-3.8%,27.9%,-9.5
COc1ccc(/C=C2\C(=O)ON=C2c2ccccc2)cc1,i,-31.8*,-10.4%,29.2%,15.4%,-1.1
NS(=O)(=O)c1ccc(Cc2ncc(C(F)(F)F)cc2Cl)s1,i,-1.8,0.8%,-1.0%,-1.2%,-0.5
CCC(=O)Nc1ccc(NC(=O)c2oc3ccccc3c2C)cc1,i,-9.0,6.2%,18.9%,-3.8%,0.0
CCOc1ccccc1CNC(=O)CN1C(=O)c2cccnc2Oc2ccc(Cl)cc21,.,-12.0,-9.0%,.,.,.
SMILES,pAkt inh,LDHA inh,IDH1 R132H inh,Menin MLL FP TR,MLL CXXC-DNA inh,Menin MLL FP FL
C=CCOC(=O)C1CC=CCC1C(=O)Oc1ccc(F)cc1F (configuration not stated),-80.3%*,-1.6,3.0%,-0.6%,8.2%,-1.7
O=C(Nc1ccc2c(c1)nc1n2CCN(Cc2ccccc2)C1)NC1CCCCC1,-90.5%*,-4.5,2.1%,-2.5%,21.4%,6.8
C=CC#CC[N+]1(CC#Cc2ccccc2)CCOCC1,i,7.8,2.3%,25.1µM*,51.5%,-19.7
Cc1c(C(=O)OCC(=O)c2c(N)n(CC(C)C)c(=O)n(C)c2=O)oc2ccccc12,i,-5.8,2.2%,10.4%,2.4%,-0.2
COCc1c(C(=O)OCC(=O)c2c(N)n(CC(C)C)c(=O)n(C)c2=O)oc2ccccc12,-103.3%*,-5.0,0.3%,-0.5%,5.4%,-0.4
COC(=O)c1cc(C(=O)OC)cc(N2C(=O)CN=C2Nc2nc(C)cc(C)n2)c1,-80.5%*,-1.5,11.8%,?,0.0%,-0.5
Cc1ccc(C)c(CSc2nnc([C@@H]3CCCN3)o2)c1,i,-14.7,-3.7%,.,1.1%,2.3
CN1C(=O)N(CC(=O)N2CCN(S(=O)(=O)c3ccc4c(c3)CCC4)CC2)C(=O)C12CCCCC2,i,-3.7,0.4%,.,.,.
CCCC(=O)NCCc1nc2ccccc2n1C,-124.1%*,-9.4,-0.5%,-6.1%,-1.5%,0.2
O=C(CSc1nc2ccccc2o1)Nc1nncs1,-116.0%*,-9.6,-2.0%,-9.9%,-0.1%,8.0
COc1ccc(NC(=O)CSc2ncnc3c2cnn3CCc2ccccc2)cc1,-132.1%*,-8.1,6.6%,?,7.2%,-0.3
CNc1cc(CS(=O)c2ccccc2)nc(-c2ccccc2)n1 (configuration not stated),-123.4%*,-7.3,7.7%,-15.7%,-0.9%,2.5
CCN(CC)c1ccc(N=Cc2ccc(N(CC)CC)cc2O)cc1,i,17.7,4.2%,?,?,?
COCc1nnc(NC(=O)c2ccco2)s1,i,0.5,0.0%,0.2%,5.2%,1.4
CC(=O)Nc1ccc(S(=O)(=O)N=S(C)C)cc1,i,-3.7,5.6%,7.0%,7.0%,3.8
COc1ccc(N2C(=O)CC(Cc3ccccc3)C2=O)cc1 (configuration not stated),-88.6%*,-2.3,2.6%,32.6%,-2.5%,1.0
COCCN1CCn2c(nc3cc(NC(=O)NC4CCCCC4)ccc32)C1,i,13.7,4.5%,-8.6%,9.7%,-1.8
CCCC(=O)Nc1ccc2nc(SCC(=O)Nc3nccs3)sc2c1,i,-34.6*,11.3%,?,13.0%,-0.8
Cc1c(C(=O)Nc2ccc(Cl)cc2)c2ccccn2c1C(=O)c1ccc(F)cc1,-110.3%*,-3.4,0.5%,5.0%,17.7%,-0.9
COc1cc(S(=O)(=O)NC2CCCCC2)ccc1Cl,-118.8%*,-0.1,8.1%,14.1%,-5.8%,-3.3
O=C(NC(c1ccco1)c1cc(Cl)c2cccnc2c1O)c1ccc(F)c(F)c1 (configuration not stated),.,5.3,.,.,.,.
CCOC(=O)/C(C#N)=C/c1ccc(OCC(=O)Nc2cc(C)ccc2C)c(OC)c1,-82.1%*,-5.5,-5.1%,?,5.5%,-0.2
CCc1ccc(NC(=O)c2nc3ccccc3nc2N2CCN(C)CC2)cc1,.,1.3,.,.,.,.
CCOc1ccccc1NC(=O)C(OC(=O)c1cc(OC)c(OC)cc1OC)c1ccccc1 (configuration not stated),.,1.7,.,.,.,.
CC(NC(=O)c1ccc(S(=O)(=O)N(C)C)cc1)c1ccccc1 (configuration not stated),-89.6%*,-5.1,1.2%,-7.1%,2.7%,3.6
CC1(C)Cc2c(C#N)c(SCC(=O)O)nc(N3CCOCC3)c2CO1,i,-3.1,0.4%,.,.,.

# Screening results (PubChem BioAssay)
